Results taken from PubChem BioAssay AID1159580 (chemical genetic matrix, 2015).
Several values for one entry are separate records, joined by “and”; a condition that tells them apart may be missing. Equal entries are not always repeated. In all, about 5,500 compounds went through this assay and about 2,000 (36%) were called active. Another 18% or so got no clear call; they are omitted. No stated cut-off is given here; in the data, active means normalized growth mostly below about 0.91 (no sharp cut-off); inconclusive means no clear call, values can overlap the other calls; inactive means mostly above about 0.92. This is one part of the list.

Assay: chemical genetic growth profiling, strain panel (AID 1159580);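 further: tested at 20 µM; growth read once vehicle control cultures reached saturation at 30 °C; 1 = growth at the plate median or of vehicle wells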
Details: S. cerevisiae deletion strains, growth OD

Measured: normalized growth

CCn1cc(C(=O)O)c(=O)c2ccc(C)nc21
active: locus YAL021C, strain ccr4, stronger effect = lower value 0.805 | locus YAL026C, strain drs2, stronger effect = lower value 0.855 | locus YAL030W, strain snc1, stronger effect = lower value 0.917 | locus YBR229C, strain ROT2, stronger effect = lower value 0.914 | locus YBR279W, strain paf1, stronger effect = lower value 0.924 | locus YDL040C, strain nat1, stronger effect = lower value 0.923 | locus YDL192W, strain arf1, stronger effect = lower value 0.9 | locus YDR137W, strain rgp1, stronger effect = lower value 0.345 | locus YDR195W, strain ref2 0.691 | locus YGL167C, strain pmr1, stronger effect = lower value 0.912 | locus YGL173C, strain kem1, stronger effect = lower value 0.799 | locus YGL240W, strain doc1, stronger effect = lower value 0.834 | locus YHR094C, strain hxt1, stronger effect = lower value 0.923 | locus YHR129C, strain ARP1, stronger effect = lower value 0.918 | locus YIR030C, strain dcg1, stronger effect = lower value 0.914 | locus YJL134W, strain LCB3, stronger effect = lower value 0.92 | locus YJL168C, strain set2, stronger effect = lower value 0.895
inactive: locus YAL013W, strain DEP1, stronger effect = lower value 0.938 and 0.977 | locus YAL040C, strain CLN3, stronger effect = lower value 0.961 | locus YBL061C, strain skt5, stronger effect = lower value 0.928 | locus YBR009C, strain hhf1, stronger effect = lower value 0.947 | locus YBR021W, strain FUR4, stronger effect = lower value 1.09 | locus YBR023C, strain chs3, stronger effect = lower value 0.945 | locus YBR171W, strain sec66, stronger effect = lower value 0.931 | locus YBR231C, strain swc5, stronger effect = lower value 0.936 | locus YCL011C, strain gbp2, stronger effect = lower value 0.939 | locus YCL016C, strain dcc1, stronger effect = lower value 0.945 | locus YCL029C, strain bik1, stronger effect = lower value 0.935 | locus YCL061C, strain MRC1 (second series), stronger effect = lower value 0.961 | locus YCL061C, strain MRC1, stronger effect = lower value 0.936 | locus YCL069W, strain vba3, stronger effect = lower value 0.943 | locus YCR088W, strain abp1, stronger effect = lower value 0.953 | locus YDL005C, strain med2, stronger effect = lower value 0.983 | locus YDL035C, strain GPR1, stronger effect = lower value 0.963 | locus YDL074C, strain BRE1, stronger effect = lower value 1.06 | locus YDL101C, strain DUN1, stronger effect = lower value 0.941 | locus YDL134C, strain PPH21, stronger effect = lower value 0.912 | locus YDL185W, strain tfp1, stronger effect = lower value 0.924 | locus YDR001C, strain nth1, stronger effect = lower value 0.94 | locus YDR069C, strain doa4, stronger effect = lower value 0.932 | locus YDR101C, strain arx1, stronger effect = lower value 0.92 | locus YDR150W, strain NUM1, stronger effect = lower value 0.936 and 0.96 | locus YDR159W, strain sac3, stronger effect = lower value 1.07 | locus YDR162C, strain NBP2, stronger effect = lower value 0.936 | locus YDR297W, strain sur2, stronger effect = lower value 0.928 | locus YDR318W, strain mcm21, stronger effect = lower value 0.963 | locus YDR334W, strain swr1, stronger effect = lower value 0.916 | locus YDR335W, strain msn5, stronger effect = lower value 0.937 | locus YDR363W, strain ESC2, stronger effect = lower value 0.965 | locus YDR388W, stronger effect = lower value 0.941 | locus YDR392W, strain spt3, stronger effect = lower value 1.03 | locus YDR502C, strain sam2, stronger effect = lower value 0.961 | locus YEL003W, strain gim4, stronger effect = lower value 0.939 | locus YEL037C, strain rad23, stronger effect = lower value 0.926 | locus YEL061C, strain CIN8 (second series), stronger effect = lower value 0.935 | locus YEL061C, strain CIN8, stronger effect = lower value 0.946 | locus YER002W, strain NOP16, stronger effect = lower value 0.958 | locus YER015W, strain faa2, stronger effect = lower value 0.947 | locus YER016W, strain bim1, stronger effect = lower value 0.924 | locus YER110C, stronger effect = lower value 0.9 | locus YER111C, strain swi4, stronger effect = lower value 0.966 | locus YER155C, strain BEM2 (second series), stronger effect = lower value 0.943 | locus YER155C, strain BEM2, stronger effect = lower value 0.951 | locus YER167W, strain BCK2, stronger effect = lower value 0.988 | locus YFR010W, strain ubp6, stronger effect = lower value 0.974 | locus YGL078C, strain dbp3, stronger effect = lower value 0.947 | locus YGL086W, strain mad1, stronger effect = lower value 0.954 | locus YGL227W, strain vid30, stronger effect = lower value 0.939 | locus YGL248W, strain PDE1, stronger effect = lower value 0.906 | locus YGL253W, strain hxk2, stronger effect = lower value 0.957 | locus YGR078C, strain PAC10, stronger effect = lower value 0.997 | locus YGR135W, strain pre9, stronger effect = lower value 0.916 | locus YGR229C, strain SMI1, stronger effect = lower value 1 and 0.98 | locus YHR013C, strain ard1, stronger effect = lower value 1.02 | locus YHR027C, strain rpn1, stronger effect = lower value 0.938 | locus YHR030C, strain SLT2, stronger effect = lower value 0.921 and 0.918 | locus YHR079C, strain IRE1 (second series), stronger effect = lower value 0.932 | locus YHR079C, strain IRE1, stronger effect = lower value 0.97 | locus YHR142W, strain chs7, stronger effect = lower value 0.979 | locus YHR200W, strain rpn10, stronger effect = lower value 0.963 | locus YIL066C, strain RNR3, stronger effect = lower value 0.972 | locus YIL073C, strain SPO22, stronger effect = lower value 0.97 | locus YIL125W, strain kgd1, stronger effect = lower value 0.951 | locus YJL092W, strain hpr5, stronger effect = lower value 0.961 | locus YJL095W, strain BCK1 (second series), stronger effect = lower value 0.942 | locus YJL095W, strain BCK1, stronger effect = lower value 0.949 and 0.948 | locus YJL115W, strain asf1, stronger effect = lower value 0.956 | locus YJL129C, strain trk1, stronger effect = lower value 0.972 | locus YJL154C, strain vps35, stronger effect = lower value 0.959 | locus YJL164C, strain tpk1, stronger effect = lower value 0.946 | locus YJL166W, strain qcr8, stronger effect = lower value 0.94 | locus YJL187C, strain SWE1 (second series), stronger effect = lower value 0.93 | locus YJR043C, strain POL32, stronger effect = lower value 0.967 | locus YJR066W, strain TOR1, stronger effect = lower value 0.899 | locus YJR075W, strain HOC1, stronger effect = lower value 0.972 and 0.961
